Experimental data taken from the supplement of paper PMC12636033.
± gives the standard deviation of the averaged measurements. Over roughly 33,000 sequences, “E-score (rank enrichment, -0.5 to 0.5)” has its median near -0.0043; the highest 2% begin near 0.24. Shown is part of a subset that was picked to be rich in the highest values.

system: 2Sp-muMax20 (muMax20 with two 2,6-bis(methyl)pyridine Cys staples); assay: PBM 8-mer E-score (E-score (rank enrichment, -0.5 to 0.5)); higher = stronger preferential binding
Description: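 Protein binding microarray (universal PBM chip covering all 10-mers in fixed probe flanks) with chemically synthesized human Max(13-93) bHLH-LZ analogs (not full-length Max) bearing noncanonical residues (hArg, Tha, Aib, Nle at 65) and aromatic Cys staples. Read-out per 8-mer (and its reverse complement): E-score (rank-based enrichment, -0.5 to 0.5) and Z-score of median probe intensity.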

| Sequence | PBM 8-mer E-score |
| --- | --- |
| ATAAATAT | 0.263 ± 0.021 |
| ATTCTAGG | -0.0261 ± 0.025 |
| GCAAATAC | 0.0657 ± 0.013 |
| ATCCCCTC | 0.215 ± 0.038 |
| AGAGCACG | 0.134 ± 0.077 |
| CTACGTGA | -0.0272 ± 0.054 |
| ACATAGTA | 0.118 ± 0.076 |
| GTAATATA | 0.255 ± 0.07 |
| CCTGATTA | 0.0465 ± 0.018 |
| CACGTGGG | 0.436 ± 0.0081 |
| CACTAGTA | 0.107 ± 0.1 |
| AAAACATT | 0.0666 ± 0.088 |
| ATTAGAAA | -0.0714 ± 0.083 |
| ATATCAAT | 0.172 ± 0.089 |
| AATGAATA | 0.259 ± 0.064 |
| ACTGATAT | 0.0652 ± 0.073 |
| ACGTGCCC | 0.1949 ± 0.0017 |
| GGCAACAC | 0.0268 ± 0.038 |
| GATGACGA | 0.165 ± 0.017 |
| ACGATCGC | 0.0237 ± 0.025 |
| CGGCACCC | -0.139 ± 0.13 |
| CCCTTTTC | -0.0442 ± 0.061 |
| ACGTTACT | 0.097 ± 0.078 |
| GATGCGCC | -0.0256 ± 0.014 |
| GACTCAGC | -0.176 ± 0.036 |

| Sequence | PBM 8-mer E-score |
| --- | --- |
| AGTATCAG | 0.0699 ± 0.071 |
| AAACTCGT | -0.0113 ± 0.038 |
| GTCGCGAA | -0.143 ± 0.017 |
| GCGAGGGA | 0.0348 ± 0.068 |
| AGCCCGTA | -0.23 ± 0.063 |
| ATCTAACG | 0.0512 ± 0.018 |
| ACCGATCA | -0.0856 ± 0.019 |
| GGGTGGGA | 0.297 ± 0.0041 |
| AGTATAAT | 0.307 ± 0.047 |
| ACCCCTGG | -0.144 ± 0.039 |
| ATATGTTA | 0.229 ± 0.027 |
| CTACCCAA | 0.0921 ± 0.061 |
| CTATTATA | 0.0957 ± 0.01 |
| GCATAATA | 0.2429 ± 0.0015 |
| AGCACGCG | 0.289 ± 0.0067 |
| ATTAATAC | 0.256 ± 0.1 |
| GTATGACA | 0.158 ± 0.0027 |
| AGACCGTG | -0.2708 ± 0.0017 |
| CTGGGATA | -0.0899 ± 0.077 |
| GTAGAATA | 0.253 ± 0.0027 |
| CATGGCCA | 0.0303 ± 0.016 |
| AATTTTCA | 0.146 ± 0.05 |
| CCGAAGCA | 0.0942 ± 0.036 |
| CGGATAGC | -0.0994 ± 0.018 |
| CGCATTAA | 0.0861 ± 0.014 |

| Sequence | PBM 8-mer E-score |
| --- | --- |
| GGTAAGAC | -0.0928 ± 0.022 |
| ATCCCCAA | 0.274 ± 0.036 |
| CGTGGAAA | 0.257 ± 0.038 |
| ACAATAAA | 0.256 ± 0.012 |
| CTGCGTTA | -0.0622 ± 0.026 |
| AGCATTAT | 0.266 ± 0.05 |
| ACATAATG | 0.193 ± 0.064 |
| GACCTGCC | -0.149 ± 0.014 |
| CCACGCCC | 0.0986 ± 0.0018 |
| CAGCTTGG | -0.0934 ± 0.012 |
| GAAATGTA | 0.0185 ± 0.077 |
| AAAAGGCG | 0.0426 ± 0.024 |
| ATCACGAG | -0.0973 ± 0.13 |
| GTAAGTTA | 0.0283 ± 0.0067 |
| TACATGCA | 0.222 ± 0.018 |
| CTATGGAG | 0.0519 ± 0.034 |
| AAACCCCC | -0.303 ± 0.11 |
| ATTACATG | 0.242 ± 0.037 |
| ACGTATAT | 0.145 ± 0.039 |
| ATACTTGG | 0.0935 ± 0.004 |
| GCGCGCAC | 0.203 ± 0.035 |
| TAAATAGA | 0.000425 ± 0.01 |
| AACGGCCC | -0.372 ± 0.037 |
| GTGCCCAC | -0.0178 ± 0.036 |
| CAGCTGGC | 0.00279 ± 0.062 |

| Sequence | PBM 8-mer E-score |
| --- | --- |
| GGCTTGTA | 0.22 ± 0.043 |
| AAATTATG | 0.134 ± 0.036 |
| CTATTCTA | 0.227 ± 0.043 |
| ACGTTGAA | 0.123 ± 0.036 |
| CCTTGCCA | -0.0434 ± 0.087 |
| ATTGTACC | 0.0323 ± 0.019 |
| CAATAAAC | 0.137 ± 0.053 |
| GTGGGGGA | 0.0699 ± 0.011 |
| AGCACCAG | -0.0554 ± 0.022 |
| GCATGGGA | -0.0247 ± 0.032 |
| CCCGGCGC | -0.17 ± 0.023 |
| CGACTCCC | -0.0206 ± 0.024 |
| AGTAATTA | 0.256 ± 0.051 |
| ACGTGTAG | 0.0238 ± 0.1 |
| ATTACTAC | 0.256 ± 0.011 |
| CTATGTAA | 0.00312 ± 0.013 |
| ATCGATCA | 0.0704 ± 0.044 |
| GTATAAAC | 0.0938 ± 0.044 |
| ACATAAAA | 0.144 ± 0.037 |
| TAGTTATA | 0.255 ± 0.0097 |
| AATGTACG | 0.0758 ± 0.021 |
| AGCCACGG | -0.2315 ± 0.00033 |
| CTGTGAAA | -0.00932 ± 0.11 |
| AAATGATT | -0.0058 ± 0.064 |
| GGAGGTGA | -0.109 ± 0.038 |

| Sequence | PBM 8-mer E-score |
| --- | --- |
| AAGCGCTT | 0.29 ± 0.074 |
| ACGTGTTA | 0.352 ± 0.0043 |
| CGAACCTA | -0.123 ± 0.015 |
| AAGCATGA | 0.0552 ± 0.075 |
| CACACCCG | -0.15 ± 0.012 |
| CTAGGGGA | 0.0989 ± 0.024 |
| ACACATGG | 0.194 ± 0.019 |
| ATCGAGAA | 0.0729 ± 0.041 |
| AATGCTGT | -0.0251 ± 0.073 |
| GATAAAAA | 0.17 ± 0.036 |
| CATGTTAC | 0.256 ± 0.018 |
| AATGAATG | 0.24 ± 0.098 |
| ATAGCTAC | 0.204 ± 0.0011 |
| AGTCACGC | 0.26 ± 0.037 |
| CTGTAATA | 0.134 ± 0.074 |
| ATATCAGC | 0.0631 ± 0.073 |
| AGAATTTC | -0.0921 ± 0.041 |
| CGTTGTGA | -0.116 ± 0.13 |
| AAATGCTA | 0.251 ± 0.058 |
| ATCGGCCG | -0.187 ± 0.13 |
| CATAATAA | 0.0619 ± 0.015 |
| TGTATAAA | 0.254 ± 0.018 |
| ACGCGAAC | 0.0549 ± 0.069 |
| GTCTCGTA | -0.016 ± 0.023 |
| GCACATCC | 0.0732 ± 0.072 |

| Sequence | PBM 8-mer E-score |
| --- | --- |
| ATATATAT | 0.116 ± 0.091 |
| ATGGGGTA | 0.239 ± 0.05 |
| GACCCCAC | 0.131 ± 0.021 |
| ATATGAAA | 0.219 ± 0.031 |
| AAGCTGAT | 0.294 ± 0.012 |
| CATGAGCA | -0.0267 ± 0.017 |
| AATGCGTA | 0.186 ± 0.021 |
| ACTCCCCA | 0.282 ± 0.067 |
| CGCATGCA | 0.161 ± 0.026 |
| ATCTGACA | -0.0699 ± 0.061 |
| AATCAGCG | -0.0281 ± 0.1 |
| GATAATTA | 0.196 ± 0.061 |
| AGGTGTCG | -0.0243 ± 0.082 |
| CCATAGCA | 0.135 ± 0.0028 |
| ATAAGGAT | 0.258 ± 0.011 |
| CAATAGAA | 0.0449 ± 0.032 |
| CGCAAGAC | -0.023 ± 0.0044 |
| ATAAAGCG | 0.0648 ± 0.005 |
| AACCCCAC | 0.136 ± 0.032 |
| TAGGGACA | -0.0107 ± 0.063 |
| ATACCATG | 0.102 ± 0.057 |
| GTATATCA | 0.0652 ± 0.016 |
| ATTGTATA | 0.2422 ± 0.0019 |
| TAGAGACA | -0.0515 ± 0.021 |
| ACCACCCG | -0.146 ± 0.077 |

| Sequence | PBM 8-mer E-score |
| --- | --- |
| CCGAAACG | -0.122 ± 0.032 |
| CGCGGTCA | -0.174 ± 0.092 |
| AATGTATC | 0.151 ± 0.022 |
| ACACAAAA | 0.172 ± 0.045 |
| TCCCTTCA | 0.107 ± 0.057 |
| CATGGCTA | 0.245 ± 0.055 |
| AATAACAC | 0.134 ± 0.04 |
| ATGTGTTA | 0.197 ± 0.14 |
| AGGAGTTA | 0.109 ± 0.0086 |
| ATGATACG | 0.271 ± 0.071 |
| ACTGAACT | 0.049 ± 0.03 |
| AGAGCCCG | -0.276 ± 0.012 |
| CTAATTAA | 0.0684 ± 0.14 |
| ATCCAGTA | 0.134 ± 0.028 |
| ATCATGCG | 0.136 ± 0.013 |
| CGCCTAGA | -0.246 ± 0.079 |
| AACGTGCC | 0.0275 ± 0.036 |
| AATCACAC | 0.236 ± 0.041 |
| CAAGATAA | 0.276 ± 0.014 |
| GAGAGACA | -0.174 ± 0.03 |
| AATTACCA | 0.171 ± 0.012 |
| GCCTCCCA | -0.214 ± 0.05 |
| ATGCATGC | 0.262 ± 0.048 |
